# Data published in PubChem BioAssay (NCI).
# Compounds without any hit were thinned out: in the full panel of roughly 83,000, 20% have a hit.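 Cell lines were cultured in 96-well plates, exposed to a single compound concentration, and assessed for percent growth 48 hours later.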 Unmarked numbers belong to inactive results. Calls of active or inactive are those of the source. How the source made its calls: active means growth percent below 10; inactive means the rest.
# What was measured:
# Assay in all cases: NCI-60 one-dose screen, 48 h (100 = growth as untreated, 0 = no growth, -100 = all killed)
# Conditions in all cases: 10 µM unless noted
# [1] = tested on: SR leukemia
# [2] = tested on: RPMI-8226 leukemia
# [3] = tested on: OVCAR-8 ovarian
# [4] = tested on: OVCAR-5 ovarian
# [5] = tested on: OVCAR-4 ovarian
# [6] = tested on: SK-OV-3 ovarian
# [7] = tested on: IGROV1 ovarian
# [8] = tested on: OVCAR-3 ovarian
# [9] = tested on: HS 578T breast
# [10] = tested on: T-47D breast
# [11] = tested on: BT-549 breast
# [12] = tested on: MDA-MB-435 melanoma
# [13] = tested on: SW-620 colon
# [14] = tested on: MCF7 breast
# [15] = tested on: HCT-116 colon
# [16] = tested on: HCC-2998 colon
# [17] = tested on: KM12 colon
# [18] = tested on: NCI/ADR-RES ovarian
Compound,growth [1],growth [2],growth [3],growth [4],growth [5],growth [6],growth [7],growth [8],growth [9],growth [10],growth [11],growth [12],growth [13],growth [14],growth [15],growth [16],growth [17],growth [18]
CCC(=C(c1ccc(OCCN2CCCC2)cc1)c1ccc(OCCN2CCCC2)cc1)c1ccc(Cl)cc1,-40.5% (active),-44.1% (active),-7.08% (active),19.5%,-43.4% (active),84.8%,-20.2% (active),-57.6% (active),-47.4% (active),-41.6% (active),69.5%,-91.2% (active),-77.7% (active),-76% (active),-81% (active),-93.7% (active),-74.2% (active),
CNC(=O)c1cc(Oc2ccc3c(c2)sc2nc(-c4cc(OC)c(OC)c(OC)c4)cn23)ccn1,35.5%,21%,49.1%,104%,46.2%,77.7%,72.7%,71.9%,70.2%,-4.73% (active),,51.7%,77.4%,32.1%,55.2%,,66.3%,63.5%
CN1CCN(c2ccc(NC(=O)c3nc4ccc5[nH]ncc5c4c4c3CCCC4)cc2C(F)(F)F)CC1,13.6%,24.1%,3.3% (active),85.5%,65.2%,100%,4.75% (active),11.5%,77.6%,66.5%,,29.7%,5% (active),24.6%,2.82% (active),,37.9%,70%
CC1(C)CC2=C3C=C[C@@H]4[C@@]5(C)CCC(=O)C(C)(C)[C@@H]5CC[C@@]4(C)[C@]3(C)CC[C@@]2(C(=O)O)CC1=O,71.7%,31.8%,89.6%,93.2%,64.5%,84.3%,85.3%,60.1%,95.6%,74.4%,41.5%,49.4%,66.9%,57.3%,64.6%,84.3%,78.3%,
OCCCC1CCN(C(Cc2ccccc2)c2ccccc2)CC1 (centres undefined),120%,98.3%,98.5%,60.2%,92.3%,84.9%,96.8%,89.2%,101%,56.9%,,96.4%,,94.6%,83.9%,94.4%,94.7%,93.9%
C#Cc1cccc(Nc2ncnc3ccc(-c4cncc(NS(C)(=O)=O)c4)cc23)c1,7.86% (active),26.3%,37.1%,21.9%,52.1%,0.85% (active),-12.4% (active),7.33% (active),6.13% (active),-5.8% (active),19.2%,44.8%,31.1%,10.9%,11%,45.5%,36.1%,
CN[C@]12CC3(C=CC(=O)C=C3)O[C@@]1(Cc1ccc(OC)cc1)N(C)C(=O)N2,8.34% (active),-3.85% (active),15.6%,18.3%,32.2%,85.7%,-28.4% (active),11.2%,,16.6%,41.5%,1.71% (active),11.1%,23.3%,-35.2% (active),32.7%,9.7% (active),55.6%
C=C(C)[C@@H]1CC[C@]2(C(=O)OC)CC[C@]3(C)[C@H](CC[C@@H]4[C@@]5(C)C/C(=C/NC(N)=S)C(=O)C(C)(C)[C@@H]5CC[C@]43C)[C@@H]12,81.6%,69.6%,97.5%,118%,84.2%,97.7%,70.6%,88.5%,91.7%,60.9%,126%,93.7%,87.3%,80.7%,74.4%,99.4%,82.6%,
Cc1nnc(-n2c(O)cc(=O)n(-c3ccccc3)c2=S)nc1/C=C/c1ccc(N(C)C)cc1,36.2%,16.1%,53.3%,82.7%,50.3%,45.6%,58.1%,44.3%,47.8%,38%,,24.8%,67.2%,21.6%,56.1%,63.7%,47.9%,
Fc1ccc(Nc2nc3nonc3nc2Nc2ccc(I)cc2)cc1,-4.09% (active),-11.6% (active),4.01% (active),37.5%,17.8%,-24.5% (active),23.2%,9.78% (active),8.99% (active),-26.7% (active),,4.78% (active),,1.98% (active),3.42% (active),9.77% (active),2.12% (active),4.92% (active)
COc1ccc(/C=N/NC(=O)CCN2c3ccccc3Sc3ccccc32)cc1,33.8%,94%,99.3%,86.3%,89.6%,97.1%,66.3%,76.4%,85.9%,81.5%,,8.72% (active),57.4%,42.7%,69.4%,92.3%,53.8%,69.4%
C=C1C(=O)O[C@H]2[C@H]1CC/C(COC(=O)N[C@H]1C[C@H](O[C@H]3C[C@](O)(C(=O)CO)Cc4c(O)c5c(c(O)c43)C(=O)c3c(OC)cccc3C5=O)O[C@@H](C)[C@H]1O)=C\CC[C@@]1(C)O[C@@H]21,5.44% (active),-24.2% (active),66%,96.4%,62.5%,107%,56.7%,-8.47% (active),,29.7%,22.7%,66%,1.42% (active),12.1%,7.69% (active),99.3%,90.1%,100%
COC(C(=O)[C@@H](O)[C@@H](C)O)[C@@H]1Cc2cc3cc(O[C@H]4C[C@@H](O[C@H]5C[C@@H](O)[C@H](O)C(C)O5)[C@H](O)C(C)O4)c(C)c(O)c3c(O)c2C(=O)[C@H]1O[C@H]1C[C@@H](O[C@H]2C[C@@H](O[C@H]3C[C@@H](O)[C@H](OC)C(C)O3)[C@@H](O)C(C)O2)[C@H](O)C(C)O1 (some centres undefined),3.51% (active),0.837% (active),7.56% (active),14.8%,11.8%,19.1%,16.9%,5.62% (active),20.3%,-0.919% (active),-22.9% (active),-54.2% (active),,6.29% (active),12.1%,1.1% (active),13.7%,
CCCCCCCCn1ccc2cc(NC(=O)CN3CCN(c4nc(C)cc(Cl)n4)CC3)ccc21,23.5%,99.3%,106%,102%,83.7%,110%,74.4%,109%,89.9%,83.4%,,97.7%,90.2%,78.1%,82.2%,,91.9%,
CCOC(=O)c1cc(C(=O)c2cc(OC)c(OC)c(OC)c2)n2ccc(-c3ccncc3)cc12,69.4%,56.9%,90.5%,113%,96.3%,87%,111%,109%,86.8%,84.1%,,106%,105%,107%,76.3%,,100%,
N#Cc1c(-c2ccc(Cl)cc2)nc(SCC(=O)NC2=NN=C(c3ccccc3)CS2)[nH]c1=O,42.7%,73.5%,101%,112%,83.4%,47.5%,90.4%,83.7%,93.7%,41.4%,91.3%,29.5%,91.6%,47.8%,80.6%,89.6%,83.8%,
C=C(CNCCc1ccc(O)cc1)[C@@H]1CC[C@]2(CO)CC[C@]3(C)[C@H](CC[C@@H]4[C@@]5(C)CCC(NCCO)C(C)(C)[C@@H]5CC[C@]43C)[C@@H]12 (some centres undefined),-42.3% (active),-45.9% (active),-49.7% (active),4.67% (active),-15.9% (active),86.4%,-37.1% (active),-41.7% (active),,-64.2% (active),-68.1% (active),-92.1% (active),-82.4% (active),-72.3% (active),-92.5% (active),-84.3% (active),-25.8% (active),53.8%
